Source: PubChem BioAssay (National Center for Advancing Translational Sciences (NCATS))
The list is not random: actives were taken first. Their share in the collection is about 10%.
BAZ2B inh: qHTS Assay for Inhibitors of BAZ2B. Bromodomain adjacent to zinc finger domain protein 2B (Homo sapiens), Q9UIF8. AlphaScreen BAZ2B-H3K14Ac peptide displacement. Potency, µM (series often up to 114 µM), actives largely listed as inhibitors. 360,000 compounds, 4.4% hits; further: nearly all actives have a fitted effect of over 60% in size
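BAZ2B 50 nM plus b-H3(5-23)K14Ac 50 nM, PBS pH 7.4/0.01% Tween-20, 30 min RT; compound added (max 110 uM), 30 min RT; streptavidin donor/Ni-chelate acceptor beads 10 ug/mL final, 20 min dark; AlphaScreen read.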
HP1b binding inh: HTS for Inhibitors of HP1-beta Chromodomain Interactions with Methylated Histone Tails; Chromobox protein homolog 1 (Homo sapiens), P83916; AlphaScreen HP1-beta / biotin-H3K9me3 peptide binding; Potency, µM (titrated, usually from 114 µM), usual class: inhibitors; 390,000 compounds, 0.56% hits; AID 540317, 2011; further: nearly all actives have a fitted effect of over 70% in size
Target sequence (P83916 whole entry, looked up): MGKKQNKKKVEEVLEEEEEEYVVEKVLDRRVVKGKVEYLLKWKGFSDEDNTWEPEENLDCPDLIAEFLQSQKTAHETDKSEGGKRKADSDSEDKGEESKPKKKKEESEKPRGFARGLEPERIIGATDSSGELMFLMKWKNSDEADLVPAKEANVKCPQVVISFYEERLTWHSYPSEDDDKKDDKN
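Compound inhibition of the preformed complex between 50 nM HP1-beta and 50 nM biotinylated H3K9me3 peptide was read by AlphaScreen. Buffer was PBS pH 7.4 with 0.01% Tween-20. Incubations ran 30 min at room temperature, with 10 ug/mL donor/acceptor beads.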
JMJD2A Tudor inh: qHTS Assay for Inhibitors of JMJD2A-Tudor Domain; Lysine-specific demethylase 4A (Homo sapiens), O75164; AlphaScreen JMJD2A-Tudor / H3K4me3 peptide binding; Potency, µM (doses to about 114 µM), actives largely listed as inhibitors; 390,000 compounds, 4.4% hits; AID 504339, 2011; further: nearly all actives have a fitted effect of over 50% in size
G9a inh: qHTS Assay for Inhibitors of Histone Lysine Methyltransferase G9a. 350,000 compounds, 8.8% hits. G9a H3K9 monomethylation, AlphaScreen, 2 h. Potency, µM (series often up to 102 µM), hits mostly inhibitors. Histone-lysine N-methyltransferase EHMT2 (Homo sapiens), Q96KQ7; further: nearly all actives have a fitted effect of over 75% in size
Target sequence (Q96KQ7 913-1193 limits assumed): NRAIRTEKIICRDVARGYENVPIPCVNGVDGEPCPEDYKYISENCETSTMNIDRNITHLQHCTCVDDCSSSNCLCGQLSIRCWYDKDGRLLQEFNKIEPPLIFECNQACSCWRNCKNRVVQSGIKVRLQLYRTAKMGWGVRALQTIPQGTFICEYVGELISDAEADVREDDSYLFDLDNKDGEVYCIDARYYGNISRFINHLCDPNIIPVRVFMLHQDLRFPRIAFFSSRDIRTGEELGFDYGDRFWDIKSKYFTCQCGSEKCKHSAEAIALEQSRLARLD
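Enzyme 20 nM + cpd, 15 min RT; add b-H3K9 pep 500 nM / SAM 20 uM; 2 h RT; anti-H3K9me1 Ab 0.5 ug/mL + SA donor / anti-rabbit acceptor beads 20 ug/mL each, 10 min; AlphaScreen read.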
GLS inhibitor: qHTS for Inhibitors of Glutaminase (GLS). Potency, µM (highest dose often 45.5 µM), actives largely listed as inhibitors. AID 624170, 2012. 410,000 compounds, 0.21% hits. GLS enzymatic activity, qHTS titration. Glutaminase kidney isoform, mitochondrial (Homo sapiens), O94925
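Read-out is an Amplex red fluorescence increase coupled through glutamate oxidase and HRP, measured before and after 30 min room-temperature incubation. hKGA is in 45 mM KH2PO4 (pH 8.2) with 0.02% Tween-20; glutamine added as 1mM solution.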
Large screens that a line does not name were inactive. The call rests on the fitted dose curve; in most records, active means well fitted curve in the direction sought with a large enough effect; inconclusive means small, poorly fitted or top-dose-only effect, or another doubt; inactive means no such curve, though single readings can be large; an effect the other way counts as inactive or inconclusive.

O=C(/C=C/Nc1ccccc1)c1ccccc1	BAZ2B inh inconclusive
CC(C)C(=O)Nc1nnc(S(=O)(=O)N(C)Cc2ccc(F)cc2)s1	G9a inh inconclusive
COc1ccc(C(C)=NNC(=O)c2cccc(S(=O)(=O)N3CCCC3)c2)cc1	none (no result: BAZ2B inh, G9a inh)
COc1ccc(C(=O)Nc2ccc(S(=O)(=O)Nc3nccnc3OC)cc2)cc1	none
CN(C)c1ccc(P(=O)(COc2ccc([N+](=O)[O-])cc2)c2ccc(N(C)C)cc2)cc1	BAZ2B inh 25.1µM, HP1b binding inh inconclusive, JMJD2A Tudor inh 22.4µM (no result: G9a inh)
COCC(C)n1c(SCC(=O)Nc2oc(C)c3c(C)n[nH]c(=O)c23)nc2ccccc2c1=O (stereo unspecified)	none (no result: G9a inh)
CC(=O)Nc1ccc2nc(NC(=O)C(Cl)(Cl)Cl)sc2c1	G9a inh 50.1µM
Cc1ccc(CNc2cccnc2)cc1	none
O=C(COC(=O)Cc1ccc(S(=O)(=O)N2CCOCC2)s1)NCCc1ccccc1	BAZ2B inh 50µM, G9a inh inconclusive
Cc1cc(C(=O)Cn2cnc3ccc(Cl)cc3c2=O)c(C)n1C1CC1	none (no result: BAZ2B inh, G9a inh)
O=C(O)c1ccccc1-c1ccccc1C(=O)Nc1ccccc1	GLS inhibitor inconclusive
CCOc1ccc(S(=O)(=O)N(C)c2ccc(OCC(=O)Nc3nc(-c4cc(OC)ccc4OC)cs3)cc2)cc1	G9a inh 50.1µM
O=C(CSc1nnc(Cn2c(=O)sc3ccccc32)n1-c1ccccc1)N1CCOCC1	G9a inh 45µM
CNc1ccccc(-c2ccc3ccccc3n2)c1=O	G9a inh 89µM
COc1ccc(C2Nc3ccccc3C(=O)N2Cc2ccccn2)cc1COc1ccc(NC(C)=O)cc1 (stereo unspecified)	JMJD2A Tudor inh 56.2µM (no result: BAZ2B inh, HP1b binding inh, G9a inh, GLS inhibitor)
COc1ccccc1/C=N/N1CCN(c2ccc(Cl)cc2)CC1	BAZ2B inh 50µM, JMJD2A Tudor inh 40µM
Cc1sc2c(c1C)C(=O)NC(c1ccccc1F)N2 (stereo unspecified)	HP1b binding inh inconclusive, JMJD2A Tudor inh inconclusive, G9a inh 10µM
Cc1ccc(C2c3c(oc4cc(C)c(C)cc4c3=O)C(=O)N2CCCN2CCOCC2)cc1 (stereo unspecified)	G9a inh 40µM
Cc1ccccc1Sc1ncccc1[N+](=O)[O-]	JMJD2A Tudor inh inconclusive (no result: BAZ2B inh, G9a inh)
CCOC(=O)c1cnc2cc3c(cn2c1=O)CCCC3	none
CSc1nc2nc3c(cn2n1)C(=O)CC(c1ccccc1)C3 (stereo unspecified)	none
CCOC(=S)N/C(=N\S(=O)(=O)c1ccc(C)cc1)c1ccccc1	HP1b binding inh inconclusive, G9a inh 7.94µM
CC(=O)N1CCCc2cc(S(=O)(=O)N(C)CC(=O)Nc3ccc(F)c(Cl)c3)ccc21	none
COc1ccc(C2(CNC(=O)c3ccccc3[N+](=O)[O-])CCOCC2)cc1	G9a inh 39.8µM
O=C(NCc1ccccc1)c1ccc(-c2ccccc2C(F)(F)F)o1	G9a inh 39.8µM
Cc1ccc(C)c(NC(=O)CSc2nc(=O)n(Cc3ccccn3)c3c2CCC3)c1	none
Cc1ccccc1OCCN1CCCC1	BAZ2B inh 50µM, HP1b binding inh inconclusive, JMJD2A Tudor inh 20µM (no result: G9a inh)
O=C(C1=C(O)C(=O)N(CCN2CCOCC2)C1c1ccc(Br)cc1)c1cc2ccccc2o1 (stereo unspecified)	BAZ2B inh inconclusive, G9a inh inconclusive
COc1cc(NC(=O)CC(C)S(=O)(=O)c2ccc3c(c2)CCN3C(C)=O)cc(OC)c1OC (stereo unspecified)	G9a inh 11µM
CN=CC1=C(O)c2ccccc2C1=O	none
Oc1ccc2ccccc2c1C=Nc1ccc(Cl)cn1	JMJD2A Tudor inh 25.1µM, G9a inh 1.78µM
CCN1CCN(CC(O)COC(c2ccccc2)c2ccccc2)CC1 (stereo unspecified)	none (no result: BAZ2B inh)
Cc1ccc(S(=O)(=O)N2CCCOC2CNC(=O)C(=O)NCCCn2ccnc2)cc1 (stereo unspecified)	BAZ2B inh 50µM
O=C(Nc1ccnn1C1CCN(Cc2ccc(CO)o2)CC1)c1cccc(F)c1	none (no result: BAZ2B inh, HP1b binding inh, JMJD2A Tudor inh, G9a inh)
O=S(=O)(NCC1CCCN(Cc2ccccc2O)C1)c1cccc2cccnc12 (stereo unspecified)	G9a inh 70.8µM
O=[N+]([O-])c1cccc(/C([O-])=C(/C(=S)Nc2ccccc2)[n+]2ccccc2)c1	JMJD2A Tudor inh inconclusive, G9a inh 10µM
O=C(OCC(=O)N1CCc2ccccc21)c1c2c(nc3ccccc13)CCCC2	G9a inh inconclusive
COc1ccc(OC)c(NC(=O)c2nc(S(=O)(=O)Cc3ccccc3)ncc2Cl)c1	G9a inh 35µM, GLS inhibitor inconclusive
Cc1c(Cl)cccc1NC(=O)c1cnc2sc(N3CCOCC3)nn2c1=O	HP1b binding inh inconclusive
O=C(CC1NCCc2ccccc21)Nc1ccccc1Cl (stereo unspecified)	none
CC(C)NC(=O)N(C)C[C@@H]1Oc2c(NC(=O)C3CCOCC3)cccc2C(=O)N([C@@H](C)CO)C[C@H]1C	none (no result: BAZ2B inh, G9a inh)
CCCCN(C(=O)C1CC(=O)N(c2ccc(CC)cc2)C1)c1c(N)n(CCC)c(=O)[nH]c1=O (stereo unspecified)	G9a inh inconclusive
CN(C)c1ccc(C(=S)N2CCCCC2)cc1	G9a inh inconclusive
CCOc1ccccc1-n1nnnc1SCC(=O)NC(=O)Cc1ccccc1	G9a inh 10µM
Cc1ccc2sc(N(CCCN(C)C)C(=O)c3ccc(Br)s3)nc2c1C	BAZ2B inh inconclusive, JMJD2A Tudor inh inconclusive, G9a inh 35.5µM
COc1ccc2c(c1)CCc1c(C(=O)Nc3c(C)nn(Cc4ccc(C)cc4)c3C)noc1-2	none
Cc1ccc(C(=O)NNC(=O)CCCN2C(=O)/C(=C/c3ccccc3Cl)SC2=S)cc1	none
O=C1OC(c2ccccc2)=C/C1=C/c1cccs1	BAZ2B inh 10µM, JMJD2A Tudor inh inconclusive, G9a inh 13µM
Cc1[nH]c(=S)c(C#N)c(C)c1Cc1ccccc1	JMJD2A Tudor inh inconclusive, G9a inh inconclusive, GLS inhibitor inconclusive
